Test results from PubChem BioAssay (NCI).
This is part of a sample that, as a whole, favours compounds with a hit. Of some 83,000 tested, about 20% had one in any assay.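 Single-concentration screen, 48 h exposure, 96-well plates. Endpoint: percent growth. Below 10 = active.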 Values without a mark were called inactive. Active and inactive are the calls of the source.

Assays:
Assay in all cases: NCI-60 one-dose screen, 48 h (100 = growth as untreated, 0 = no growth, -100 = all killed)
Conditions in all cases: 10 µM unless noted
NCI-H23 lung = tested on: NCI-H23 lung
NCI-H226 lung = tested on: NCI-H226 lung
NCI-H322M lung = tested on: NCI-H322M lung
HOP-62 NSCLC = tested on: HOP-62 NSCLC
NCI-H460 lung = tested on: NCI-H460 lung
HOP-92 NSCLC = tested on: HOP-92 NSCLC
NCI-H522 lung = tested on: NCI-H522 lung
A549/ATCC NSCLC = tested on: A549/ATCC NSCLC
786-0 renal = tested on: 786-0 renal
COLO 205 colon = tested on: COLO 205 colon
DU-145 prostate = tested on: DU-145 prostate
K-562 leukemia = tested on: K-562 leukemia
MALME-3M melanoma = tested on: MALME-3M melanoma
MDA-MB-231 breast = tested on: MDA-MB-231 breast
RXF 393 renal = tested on: RXF 393 renal
SF-268 CNS = tested on: SF-268 CNS
SF-295 CNS = tested on: SF-295 CNS
SF-539 CNS = tested on: SF-539 CNS
UACC-257 melanoma = tested on: UACC-257 melanoma
M14 melanoma = tested on: M14 melanoma

SMILES | growth (NCI-H23 lung) | growth (NCI-H226 lung) | growth (NCI-H322M lung) | growth (HOP-62 NSCLC) | growth (NCI-H460 lung) | growth (HOP-92 NSCLC) | growth (NCI-H522 lung) | growth (A549/ATCC NSCLC) | growth (786-0 renal) | growth (COLO 205 colon) | growth (DU-145 prostate) | growth (K-562 leukemia) | growth (MALME-3M melanoma) | growth (MDA-MB-231 breast) | growth (RXF 393 renal) | growth (SF-268 CNS) | growth (SF-295 CNS) | growth (SF-539 CNS) | growth (UACC-257 melanoma) | growth (M14 melanoma)
CCN(CC)CCCC(C)Nc1ccnc2cc(Cl)c(SCc3ccccc3)cc12 (centres undefined) | -17.1% (active) | 24.2% | -28.9% (active) | -72.2% (active) | -54.9% (active) | -43.1% (active) | -69.6% (active) | -23.1% (active) | -93.3% (active) | -89.5% (active) | 25.4% | -51.1% (active) | -77.3% (active) | -78.5% (active) | -91.1% (active) | -66.3% (active) | -81.7% (active) | -89.5% (active) | -79.2% (active) | -88.2% (active)
C=CCCCCCCCCC(=O)OC(C)C | 98.4% | 102% | 94% | 97.5% | 100% | 82.3% | 91.7% | 99.2% | 104% | 105% | 101% | 107% | 78.9% | 97.4% | 93.2% | 96.9% | 98.8% | 104% | 94.9% | 96.4%
CCOC(=O)c1c[nH]c2cc(OCC3CC3)c(OCC3CC3)cc2c1=O | 110% | 106% | 100% | 109% | 103% | 116% |  | 109% | 120% | 113% | 102% | 121% | 106% | 119% | 114% | 109% | 103% | 105% | 115% | 115%
Cc1c(Cn2cc(COc3ccc(Br)cc3)nn2)c(C)c(Cn2cc(COc3ccc(Br)cc3)nn2)c(C)c1Cn1cc(COc2ccc(Br)cc2)nn1 | 98.7% | 88.2% | 108% | 84% | 102% | 93.7% |  | 83.4% | 95.2% | 84.6% | 104% | 103% | 89.1% | 89.7% | 102% | 97% | 89.6% | 96% | 80.2% | 97.7%
C=C(C)[C@@H]1CC[C@]2(C(=O)NCCCN)CC[C@]3(C)[C@H](CC[C@@H]4[C@@]5(C)CC[C@H](O)C(C)(C)[C@@H]5CC[C@]43C)[C@@H]12 | -8.47% [100 µM] (active) | 36.6% [100 µM] | -68.8% [100 µM] (active) | -26.8% [100 µM] (active) | -43.2% [100 µM] (active) | -55.5% [100 µM] (active) |  | -4.7% [100 µM] (active) | -22.6% [100 µM] (active) | 7.82% [100 µM] (active) | -100% [100 µM] (active) | 1.1% [100 µM] (active) | -18.8% [100 µM] (active) | -47.8% [100 µM] (active) | -42.3% [100 µM] (active) | -16.9% [100 µM] (active) | -26.4% [100 µM] (active) | -36.2% [100 µM] (active) | -46.7% [100 µM] (active) | 5.07% [100 µM] (active)
Nn1c(Nc2ccc(S(=O)(=O)Nc3ncccn3)cc2)nnc(/C=C/c2c(O)ccc3ccccc23)c1=O | 88.9% | 78.8% | 90% | 81.8% | 88.4% | 83.3% |  | 89.5% | 111% | 103% | 99.7% | 85.2% | 94.2% | 71.4% | 106% | 84.7% | 100% | 102% | 94.4% | 97.5%
CCOc1ccc(/C=C(\C#N)c2cc3ccccc3[nH]2)cc1 | 78.6% | 90% | 87.1% | 54.7% | 36.2% | 87.4% |  | 38% | 89.5% | 49.4% | 81% | 15.3% | 60% | 71.9% | 58.6% | 84.2% | 58.3% | 68.3% | 79.2% | 39%
CCOC(=O)C1=C(C(=O)c2ccc(Br)cc2)C(c2ccc(Br)cc2)NC(=S)N1 (centres undefined) | 98% | 94.9% | 97.3% | 88.4% | 101% | 96.3% |  | 100% | 106% | 118% | 113% | 106% | 107% | 109% | 109% | 98.6% | 102% | 99.5% | 109% | 97.2%
